Screens (PubChem BioAssay)
CHT allo act: CHT positive allosteric modulators, primary screen, cell-based, membrane potential dye, choline EC20; hit rate 0.49% among 310,000; High affinity choline transporter 1 (Homo sapiens), Q9GZV3; B-score at 10 µM; AID 488977, 2010; CHT-expressing cells; active compounds read high; LV-AA mutant CHT in HEK293 cells;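 active = initial fluorescence not abnormally high and integrated response B-score, plate-corrected, over 3 SD above library mean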
Target sequence (Q9GZV3 whole entry, looked up): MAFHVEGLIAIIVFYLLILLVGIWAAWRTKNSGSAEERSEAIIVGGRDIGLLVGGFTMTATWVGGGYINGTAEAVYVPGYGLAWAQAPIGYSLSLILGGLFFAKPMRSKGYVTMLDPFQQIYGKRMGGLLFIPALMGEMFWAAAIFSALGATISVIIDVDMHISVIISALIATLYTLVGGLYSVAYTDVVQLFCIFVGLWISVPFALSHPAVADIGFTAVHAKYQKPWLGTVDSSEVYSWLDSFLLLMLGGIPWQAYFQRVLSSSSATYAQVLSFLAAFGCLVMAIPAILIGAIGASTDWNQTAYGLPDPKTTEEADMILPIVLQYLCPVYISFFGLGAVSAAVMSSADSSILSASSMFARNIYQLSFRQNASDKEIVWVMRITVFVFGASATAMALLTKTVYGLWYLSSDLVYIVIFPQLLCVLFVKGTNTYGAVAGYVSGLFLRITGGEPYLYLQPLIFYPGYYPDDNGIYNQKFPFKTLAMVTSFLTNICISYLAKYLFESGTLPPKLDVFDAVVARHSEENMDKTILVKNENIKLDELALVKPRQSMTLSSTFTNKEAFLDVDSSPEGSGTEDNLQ
CHT inh: inhibitors of human choline transporter CHT; High affinity choline transporter 1 (Homo sapiens), Q9GZV3; CHT-expressing cells, membrane potential dye, choline response; active compounds read low; B-score at 10 µM; hit rate 0.86% among 310,000;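 active = B-score over 3 SD under the library average, and starting fluorescence ratio not unusually high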;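 note: choline stimulus applied at its EC90 after an EC20 pre-addition; B-score computed on integrated fluorescence ratio after choline addition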
Kir21 inh: inhibitors of mouse Kir2.1 inward-rectifier potassium channel; HEK293-Kir2.1, FluxOR thallium flux fluorescence; active compounds read low; B-score at 10 µM; hit rate 0.85% among 310,000; AID 1672, 2009;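 active = fluorescence ratio B-score at or below minus 3 SD of library scores, with starting-brightness B-score within 2 SD, cut at about -4.2 in these data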;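 note: channel flux triggered by added potassium and thallium sulfate stimulus; B-score of peak minus minimum fluorescence over baseline after thallium stimulus; more negative B-score means stronger Kir2.1 block with less thallium influx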
H9c2 TAG inh: inhibitors of triacylglycerol accumulation, primary screen, cell-based, uHTS, fluorescence, H9c2 | inhibition, % at 12.5 µM | H9c2 cells, Nile Red lipid (TAG) fluorescence; cells loaded with 200 µM oleic acid | hit rate 0.66% among 230,000;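 active = pattern-corrected inhibition of lipid staining of at least 50% with the nuclear-stain viability signal not falling by more than 50%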;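 note: 0% = DMSO wells and 100% = triacsin C control wells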
CHT inh conf: CHT inhibitors, confirmation, cell-based, membrane potential dye, duplicate | shares compounds with CHT inh | AID 493221, 2011 | CHT-expressing cells, choline membrane potential dye; LV-to-AA substituted CHT, HEK293 cells | hit rate 70% among 2,400 | CHT activity remaining % of control (active compounds read low), % at 10 µM;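 active = choline transporter activity left, mean of duplicates at 10 µM, below buffer-only control mean minus 3 SD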;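 note: depolarization triggered by choline at its EC90 following an EC20 pre-addition; 0% = hemicholinium-3 full block and 100% = buffer-only control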
HEK293 CHT ctr: membrane potential effects in parental HEK293, counter-screen for CHT inhibitor project, cell-based, membrane potential dye; membrane potential ratio readout (active if shifted either direction beyond buffer ±3SD; no single direction) at 10 µM; shares compounds with CHT inh; AID 493222, 2011; hit rate 4% among 2,400; choline response; active = decrease or increase beyond buffer ±3SD;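 note: parental cells lack the transporter so any hit is non-specific; ratio is peak minus trough fluorescence over baseline after EC90 choline challenge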
CHT activ conf: CHT activators, confirmation, cell-based, membrane potential dye, duplicate; shares compounds with CHT allo act; activation, % at 10 µM; CHT-expressing cells, membrane potential dye fluorescence (FDSS); % of choline EC20–EC90 response window; HEK293 expressing CHT LV-AA mutant; choline added at its EC20; hit rate 91% among 2,500;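 active = primary screen active, with duplicate mean activation above negative control mean plus 3 SD, cut at about 11% in these data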
HEK293 MP dye: membrane potential response in parental HEK293 cells, counter-screen for CHT activator project, cell-based, membrane potential dye; shares compounds with CHT allo act; membrane potential dye fluorescence (FDSS); measured after EC20 choline addition; ratio readout change at 10 µM, hits read low; hit rate 62% among 2,500; AID 623908, 2012;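 active = duplicate-averaged ratio beyond 3 SD from buffer wells, up or down, though filed actives are nearly all decreases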
TAG conf: triacylglycerol accumulation inhibitors, retest, confirmation, cell-based, single concentration, Nile Red fluorescence, H9c2; inhibition, % at 12.5 µM; H9c2 lipid accumulation; cells loaded with 200 µM oleic acid; shares compounds with H9c2 TAG inh; AID 651629, 2012; hit rate 71% among 990;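 active = mean inhibition across replicates of 40% or more; inactive = mean inhibition below 40%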;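 note: plate controls were DMSO only wells for no effect and Triacsin C treated wells for full effect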
Active calls of the source: *; i = inactive; · = not tested or not shown. In the library only some 2% were active in any assay of this set; here they are far more common.

SMILES	CHT allo act	CHT inh	Kir21 inh	H9c2 TAG inh	CHT activ conf	HEK293 MP dye	others
Cc1c(CCOC(=O)c2ccccc2)sc[n+]1CC(=O)c1ccc(Br)cc1	i	i	-2.7	·	·	·
CC(C)OCCCNC(=O)c1cn(C)c2ccc(S(=O)(=O)N(C)C3CCCCC3)cc2c1=O	i	i	-0.25	·	·	·
O=C(N/N=C/c1ccc([N+](=O)[O-])o1)c1ccncc1	i	i	1.7	8	56*	-47*
COc1ccc(S(=O)(=O)N(C)c2ccc(C(=O)Nc3cccnc3)cc2)cc1OC	i	i	2.3	-20	·	·
Cc1cccc(-c2ccc3[nH]c4c(c3c2)CCN2C[C@@H]([C@H](C)OC(=O)Nc3ccccc3C)[C@@H](N(C)C(=O)Nc3ccccc3C)C[C@@H]42)c1	·	·	·	54*	·	·	TAG conf=66*
COc1cccc2[nH]c(=O)c(-c3ccccc3)cc12	i	i	0.35	·	·	·
CCOc1cc(N2CCOCC2)c(OCC)cc1NC(=O)CC12CC3CC(CC(C3)C1)C2	i	i	1.2	74*	·	·	TAG conf=47*
CCCCn1cnc2cc(NCc3ccncc3)ccc21	i	i	0.03	·	43*	-43*
Cc1ccc2cc3cc(C(=O)NCCCN4CCCCCC4)oc3nc2c1	i	i	-1.2	51*	·	·	TAG conf=29
Cc1cc(C)c2ccc(N)nc2c1O	i	i	-0.06	-12	42*	-53*
COc1ccc(-c2sc3cc4c(cc3c2C#Cc2ccc(N)cc2)OCO4)cc1	·	·	·	55*	·	·	TAG conf=58*
O=C(c1ccco1)N1CCN(C(=O)c2ccco2)C1=S	·	·	·	7	·	·
CC(C)c1ccc(Nc2ncc3c(n2)CCN(C(=O)Nc2ccc(F)c(Cl)c2)C3)cc1	·	·	·	87*	·	·	TAG conf=88*
CCN(C(=O)CSc1nc2cc(C(=O)O)ccc2c(=O)n1-c1ccccc1F)C1CCS(=O)(=O)C1 (configuration not stated)	·	·	·	4	·	·
C(#Cc1c(-c2ccsc2)sc2ccccc12)c1ccsc1	·	·	·	7	·	·
CC(C)C[C@@H](CN1CCCC1CN1C(=S)NC[C@@H]1Cc1ccc(O)cc1)N1C[C@H](Cc2ccccc2)N(CC2CCCCC2)C1=S (some centres not stated)	·	·	·	53*	·	·	TAG conf=73*
C=CC[C@@H](CC(=O)N[C@H](CO)Cc1ccccc1)C(=O)N[C@H](COC(=O)[C@@H](CC=C)Cc1ccc(F)cc1)C(C)(C)C	·	·	·	95*	·	·	TAG conf=38
Cc1cccnc1NC(=O)/C=C/c1ccc2c(c1)OCO2	i	i	-0.44	·	44*	-40*
CC(CNC1CCCCC1)OC(=O)c1ccc([N+](=O)[O-])cc1 (configuration not stated)	·	·	·	-5	·	·
COc1cc(C(CCN2CCCCC2)c2c(OC)cc(OC)c3c(-c4ccccc4)cc(=O)oc23)cc(OC)c1OC (configuration not stated)	i	-8.1*	-0.6	58*	·	·	CHT inh conf=44%*;HEK293 CHT ctr=i;TAG conf=52*
Cc1ccc(N2CC(C(=O)NCCS(=O)(=O)N3CCN(c4ccccc4F)CC3)CC2=O)cc1 (configuration not stated)	i	i	0.01	·	·	·
O=C(SCc1c(O)c2ccccc2oc1=O)c1ccccc1	·	·	·	-7	·	·
COc1ccc(-c2cn(-c3ccc(SC(F)F)cc3)c3[n+]2CCC3)cc1OC	6.3*	i	1.3	·	32*	-39*
O=C1CC2(CCN(C(=O)c3ccccc3Cl)CC2)Oc2ccccc21	i	i	0	7	-9	i
CNC(=O)c1ccc(Nc2nnc(C)c3ccccc23)cc1	i	i	-0.74	·	47*	-48*
SMILES	CHT allo act	CHT inh	Kir21 inh	H9c2 TAG inh	CHT activ conf	HEK293 MP dye	others
C=CCC[C@H](Cc1ccc(F)cc1)C(=O)OC[C@@H](NC(=O)[C@H](CC=C)CC(=O)NCCO)C(C)(C)C	·	·	·	2	·	·
CCC(=O)N1CCc2cc(Br)cc(S(=O)(=O)N3CCC(C(=O)NC(C)C)CC3)c21	i	i	-1.4	·	·	·
CN(C)CCCn1c(=O)n(C2CCCCC2)c(=O)c2c3c(sc21)CCCCC3	i	-8*	-0.48	59*	·	·	CHT inh conf=36%*;HEK293 CHT ctr=i;TAG conf=72*
COc1cc(C(CCN2CCCC(C)C2)c2c(OC)cc(OC)c3c(-c4ccccc4)cc(=O)oc23)cc(OC)c1OC (configuration not stated)	i	-8.7*	-0.06	74*	·	·	CHT inh conf=22%*;HEK293 CHT ctr=i;TAG conf=78*
COc1cc(CNS(=O)(=O)CCl)cc(OC)c1OC	·	·	·	-5	·	·
Clc1ccc(CSc2nccn2Cc2ccccc2)cc1	i	i	-0.01	14	·	·
O=C(c1ccc(C(F)(F)F)cc1)C1CCCN(Cc2cccn2-c2ncccn2)C1 (configuration not stated)	i	i	1.6	23	·	·
COCCOC(=O)c1[nH]c2c(c1C)C(=O)CC(c1ccccc1)C2 (configuration not stated)	i	i	0.32	80*	9	i	TAG conf=47*
Cc1cc(N2CCCN(C)CC2)nc2cc(Cl)ccc12	i	i	-4.6*	·	35*	-50*
NC(=O)C1=C[C@H](c2ccc(C(F)(F)F)cc2)C[C@H](OCCCCO)O1	i	i	0.13	-22	·	·
CN1CCN(CCCn2cnc3c(=O)oc4ccccc4c32)CC1	9.4*	i	-0.51	7	66*	-67*
